# Results taken from publication PMC5540273 (PLoS ONE, 2017).
# Tests used:
# Conditions in all cases: concentration: 1 μM, replicates: in singlicate; n = 1
# [1] = tested on: T1, LKB1
# T1 construct: gene STK11
# [2] = tested on: T2, LOK
# T2 construct: gene STK10
# [3] = tested on: LRRK2
# [4] = tested on: LTK
# [5] = tested on: LYN
# [6] = tested on: T3, LZK
# T3 construct: gene MAP3K13
# [7] = tested on: MAK
# [8] = tested on: MAP3K15
# [9] = tested on: MAP3K1
# [10] = tested on: MAP3K2
# 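Note: KINOMEscan kinase panel screen.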
Compound,%Inh [1] [%],%Inh [2] [%],%Inh [3] [%],%Inh [4] [%],%Inh [5] [%],%Inh [6] [%],%Inh [7] [%],%Inh [8] [%],%Inh [9] [%],%Inh [10] [%]
COc1ccc(Nc2nccc(N3CCC(NC(=O)c4cccc(NC(C)=O)c4)C3)n2)cc1 (centres unmarked) [GSK1379732],22,0,0,0,0,46,14,0,0,0
CC(C)(C)OC(=O)NC1CCCN(c2cc(-c3ccc4c(N)n[nH]c4c3)nc(N)n2)C1 (centres unmarked) [GSK2286096],0,0,0,0,0,0,17,0,10,0
FC(F)(F)c1cc(Nc2nccc(-c3c(-c4ccc(Cl)cc4)nn4ncccc34)n2)ccc1Cl [GW829351],0,6,0,0,0,0,0,0,0,0
O=c1cc(N2CCOCC2)nc2n(Cc3cccc(Cl)c3)ccn12 [GSK2296823],0,0,35,0,0,0,0,11,6,8
Cl.Cl.c1ccc(-c2cc3ccncc3cc2OC2CCNCC2)cc1 [GSK1122999],3,0,0,24,38,0,28,0,19,13
C[C@H]1CC[C@@H](C(=O)Nc2ccccc2)CN1c1cc(-c2ccc3c(N)n[nH]c3c2)nc(N)n1 [GSK2283293],15,0,0,0,0,0,12,0,0,0
Fc1cccc(COc2ccc(Nc3ncnc4cc[nH]c34)cc2Cl)c1,0,29,9,18,0,20,9,50,21,11
COc1ccc(-c2oc3ncnc(N)c3c2-c2ccc(OC)cc2)cc1 [SB-589132],28,0,33,0,4,51,11,0,10,0
CNc1nccc(-c2c(-c3ccc(F)cc3)ncn2C2CCN(C)CC2)n1 [SB-222903],0,3,0,0,0,0,0,0,0,0
Nc1nc(-c2ccccn2)c(-c2ccnc3ccccc23)s1 [GW548057],8,0,0,0,0,51,12,11,10,0
CCC(CC)(CC)n1cnc2c(N)ncnc21 [SKF-97620],70,23,9,6,0,36,12,24,21,40
Cl.c1ccc(Cn2ccc3cc(Nc4ncnc5ccccc45)ccc32)cc1 [GW275568],0,32,0,6,0,35,25,0,0,0
FC(F)(F)c1ccc(-c2nn3ncccc3c2-c2ccnc(Nc3cccc(C(F)(F)F)c3)n2)cc1 [GW828205],0,16,17,0,0,0,22,0,0,0
Cc1cccc(-c2nc(Nc3ccc4[nH]nnc4c3)c3ccccc3n2)n1 [GW867587],0,0,0,13,0,0,0,0,0,0
Cl.c1ccc(Cn2ncc3cc(Nc4ncnc5ccccc45)ccc32)cc1 [GW273749],0,0,0,0,0,0,33,0,7,0
NC(=O)c1sc(-n2cnc3ccccc32)cc1OCc1ccccc1F [GSK1024306],0,63,29,5,0,27,13,0,59,0
Nc1nccc2scc(-c3ccc4c(c3)CCN4C(=O)Cc3cc(F)ccc3F)c12 [GSK2587663],14,0,9,2,0,0,8,0,7,23
